The structures appear in SMILES notation. About 83,000 compounds went through this panel and 20% of them were active in at least one assay; those are over-represented in the sample as a whole.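 Values shown are percent growth following 48 h exposure of cells in 96-well plates to a single concentration of compound; below 10 was considered active.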 Unmarked numbers belong to inactive results. Activity calls are given as the source filed them.

This assay concerns NCI/ADR-RES ovarian. Nature of the assay: NCI-60 one-dose screen, 48 h (100 = growth as untreated, 0 = no growth, -100 = all killed). To be noted: 10 µM. The procedure:
Growth inhibition of the NCI/ADR-RES human […] tumor cell line is measured as a screen for anti-cancer activity. Cells are grown in 96 well plates and exposed to the test compound for 48 hours. Compounds are tested at a single concentration, which is 10^-5 M for most compounds. The reported endpoint is percent growth (GI% or GIPRCNT), where numbers from 0 - 100% represent growth inhibition, and numbers from -100% - 0 represent cell death. For example, a value of 40 represents 60% growth inhibition. A value of 0 means no net growth occurred over the course of the experiment. A value of -40 indicates 40% of cells at the beginning of the experiment died by the end of the experiment. A value of -100 means all cells are dead at the end of the experiment.
NCI-60 Human Tumor Cell Lines Screen was performed using the standard one-dose NCI protocol, which is described in more detail at https://dtp.cancer.gov/discovery_development/nci-60/default.htm.
Compounds with GIPRCNT values below 10 were considered active. Activity score was based on GIPRCNT using the following formula: […]
Score is 0 for GIPRCNT values of 100 or above, 50 for GIPRCNT values of 0, and 100 for GIPRCNT values of -100.
Regarding `COc1cc(-c2nc3cc(Cl)c(Cl)cc3[nH]2)ccc1OCc1nnc(-c2ccc(Br)cc2)o1`, the growth is 22%.

Consider `C=C1CCC2C3(C)COC(c4ccccc4F)OC3CCC2(C)C1C/C=C1/C(=O)OCC1O` (stereo not given), for which the growth was -23% (active).

As for `COc1cccc2nc(Nc3ccc(F)c(NC(=O)c4ccc(CN5CCN(C)CC5)c(C(F)(F)F)c4)c3)ccc12`, the growth is -3.12% (active).

Regarding `O=C1Nc2ccc(F)cc2/C1=C/c1cccc(OCc2ccccn2)c1`, the growth is 7.99% (active).

For `CCN1CCN(c2ccc(NC(=O)Nc3ccc(-c4cc(C(=O)NC(C)C)c5ncccc5n4)cc3)cc2C(F)(F)F)CC1`, the growth is -66.9% (active).

As to `O=C(Nc1nc2ccc([N+](=O)[O-])cc2s1)Nc1cc(Cl)ccc1I`, the growth is -34.5% (active).

`CCOC(=O)C1NN(c2ccc(S(N)(=O)=O)cc2)c2nc3nc(-c4cccs4)cc(-c4cccs4)c3c(=O)n21` (stereo not given): the growth is 88.6%.

Regarding `Cc1ccc2nc(COc3ccc(C(=O)NNC(=S)NCCc4ccccc4)cc3)[nH]c2c1`, the growth was 75.4%.

As for `O=C(O)CCCCCCCCCCN1C(=O)/C(=C/c2cnc(-c3ccc(Cl)cc3)s2)SC1=S`, the growth is 11%.

On to `COc1ccc2ncc(C#Cc3cncc(C(=O)Nc4ccc(CN5CCN(C)CC5)c(C(F)(F)F)c4)c3)n2n1`, for which the growth is -81.4% (active).

Take `O=C(c1ccc(Cl)cc1)C1[C@H](c2ccc(Br)cc2)[C@@H](c2ccccc2)NC12C(=O)Nc1ccc(Br)cc12` (stereo not given in full): the growth was -85.6% (active).

Take `COc1cccc(-c2nn(-c3ccccc3)cc2-c2ccnc(NCCCNC(=O)Nc3ccc(F)cc3)c2)c1`: the growth was -35.6% (active).

Regarding `COc1cc(/C=C/C(=O)c2ccc(S(=O)(=O)NCCNc3nc(Nc4ccc(F)cc4)nc(N(C)C)n3)cc2)cc(OC)c1OC`, the growth is 46.6%.

Turning to `Cc1ccc(-c2nc3ccc(C(=O)N=Nc4c(O)[nH]c5ccc([N+](=O)[O-])cc45)cc3[nH]2)cc1`, the growth was 103%.

As to `CCOC(=O)C1=C(N)N(c2ccccc2)C2=C(C(=O)CC(C)(C)C2)C1c1ccccc1OC` (stereo not given), the growth was 96.6%.

As to `Nc1cc(-c2cccc(C(=O)NCc3ccc4c(c3)OCO4)c2)ccn1`, the growth is 88.5%.

`CCCCOc1ccc(Nc2nc3ccccc3nc2Nc2ccc(OCCCC)cc2)cc1`: the growth was 94.3%.

For the compound `C=C(C)[C@@H]1CC[C@]2(COP(=O)(OCC)OCC)CC[C@]3(C)[C@H](CC[C@@H]4[C@@](C)(CCCN)[C@H](C(=C)C)CC[C@]43C)[C@@H]12`, the growth is 18.9%.

Consider `COc1ccc([C@H]2C(C(=O)c3ccc(Cl)cc3)C3(N[C@@H]2c2ccccc2)C(=O)Nc2ccc(Cl)cc23)cc1` (stereo not given in full), for which the growth is -47.1% (active).

Consider `O=C(COc1ccc(NC(=O)Nc2ccc(Cl)cc2)cc1)N=Nc1c(O)[nH]c2ccc([N+](=O)[O-])cc12`, for which the growth was 92.6%.

For `O=C(c1ccc(Cl)cc1)C1[C@H](c2ccccc2Br)[C@@H](c2ccccc2)NC12C(=O)Nc1ccc(Br)cc12` (stereo not given in full), the growth is -67% (active).

As for `COc1cc(/C=C/C(=O)c2ccc(NC(=O)CSc3nnc(-c4c[nH]c5ccccc45)n3-c3ccccc3)cc2)cc(OC)c1OC`, the growth was 96.1%.

Regarding `COc1ccc(C(=O)Nc2ccc(-c3ccc4c(c3)NC(=O)/C4=C\c3ccc[nH]3)cc2)cc1`, the growth is -42.8% (active).

In the case of `CC(C)NC(=O)c1cc(-c2ccc(NC(=O)Nc3ccc(N4CCN(C)CC4)c(C(F)(F)F)c3)cc2)nc2cccnc12`, the growth was -61.7% (active).

For the compound `C#CCNC(=O)[C@]12CCC(C)(C)C[C@H]1C1=CC[C@@H]3[C@@](C)(CCC#N)[C@H](C(=C)C)CC[C@@]3(C)[C@]1(C)CC2`, the growth is 62.5%.

With `CCOc1ccc2ncc(C#Cc3cncc(C(=O)Nc4ccc(CN5CCN(C)CC5)c(C(F)(F)F)c4)c3)n2n1`, the growth is -70.1% (active).

Regarding `COc1ccc(N2N=C(c3ccc4c(c3)OCCO4)CC2c2cccc(NC(=O)CCCNS(=O)(=O)c3ccc(F)cc3)c2)cc1` (stereo not given), the growth was 88.5%.

`COc1ccsc1/C=N/NC(=O)c1[nH]c2ccc(Br)cc2c1-c1ccccc1`: the growth was -23.9% (active).

On to `CC1=C(c2cc(-c3ccc(Cl)cc3)c(C#N)c(N)n2)C(c2ccccc2)NC(=S)N1` (stereo not given), for which the growth was 37.9%.

`O=C(CNc1nc(-c2ccccc2)cs1)Nc1ccc([N+](=O)[O-])cc1Cl`: the growth is -7% (active).

As to `COC[C@@H](CC(C)C)N=C1N/C(=C\c2ccc3ncsc3c2)C(=O)N1C`, the growth was 0.43% (active).

Regarding `Cc1ccc(-c2cc(C(=O)N=Nc3c(O)[nH]c4ccccc34)c3ccccc3n2)cc1`, the growth is -16.9% (active).

Consider `COc1ccc(-c2nc(S(=O)(=O)c3ccc(C)cc3)c(S(=O)(=O)CC(=O)N(C)Cc3ccccc3)o2)cc1`, for which the growth is 28.8%.

Turning to `CCCCCc1ccc(S(=O)(=O)Nc2cc(-c3csc(N(C)C(C)=O)n3)ccc2N2CCN(C)CC2)cc1`, the growth was 32.7%.

Consider `O=C(c1ccc(Cl)cc1)C1[C@H](c2ccc(Br)cc2)[C@@H](c2ccccc2)NC12C(=O)Nc1ccccc12` (stereo not given in full), for which the growth was -53.1% (active).

For the compound `Cc1ccc(-c2cc(C(=O)N=Nc3c(O)[nH]c4ccc(Br)cc34)c3ccccc3n2)cc1`, the growth is 55%.

With `COc1cc2c3c(n(CCCN4CCOCC4)c(=O)c2cc1OC)-c1nc2c(cc1C3=O)OCO2`, the growth is 17.1%.

On to `O=C1CCC(N2Cc3cc(CC(=O)Nc4ccc(N5CCCCC5)cc4)ccc3C2=O)C(=O)N1` (stereo not given), for which the growth was 25.2%.

On to `O=C1Nc2ccc(F)cc2/C1=C/c1cccc(OCc2ccccc2)c1`, for which the growth was -13.9% (active).

`COc1ccc(C2N(c3ccc(Br)cc3)N=C(C(C)=O)N2[C@H]2[C@H](OC(C)=O)O[C@H](COC(C)=O)[C@@H](OC(C)=O)[C@@H]2OC(C)=O)cc1` (stereo not given in full): the growth is 62.1%.

Source of the values: PubChem BioAssay (NCI).
